Compounds without any hit were thinned out: in the full panel of roughly 83,000, 20% have a hit.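 Plates (96-well) were seeded with cells, treated with compound at one concentration, and incubated for 48 hours before percent growth was determined.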 Active and inactive are the calls of the source. Rule for the calls: active = growth percent below 10; inactive = the rest.
The molecules below were run on SW-620 colon (assay: NCI-60 one-dose screen, 48 h (100 = growth as untreated, 0 = no growth, -100 = all killed)). Details: 10 µM unless noted.
`Cc1cc(Cl)ccc1Nc1nc(C(F)(F)F)ccc1C(=O)N/N=C/c1ccc([N+](=O)[O-])cc1` was tested, and the growth was 93.4% (inactive). `CCOC(=O)c1cc(C(=O)c2cc(OC)c(OC)c(OC)c2)n2ccc(-c3ccncc3)cc12` was tested, and the growth was 105% (inactive). With `C[C@@H]1CCC[C@H]1CC(N)C(=O)O` (some centres undefined) the growth was 102% (inactive). For `Cc1ccc(Cc2cnc(NC(=O)c3cc(Br)cs3)s2)cc1`, the growth was 42% (inactive). In the case of `O=C1C(Cl)=C(Oc2ccccc2)C(=O)c2ccccc21`, the growth was 47.6% (inactive). `CC/C(=C(/c1ccc(Cl)cc1)c1ccc(OCCN2CCCC2)cc1)c1ccc(OC)cc1` was tested, and the growth was 60.2% (inactive). `N=C(N)c1ccc(-c2ccc(-c3cc(Cl)cc(Cl)c3)o2)o1` was tested, and the growth was -87.4% (active). `COc1cc(-n2cc(-c3cc(O)c(C/C=C(\C)CCC=C(C)C)c(O)c3)nn2)cc2c1O[C@]1(C)CC[C@@H](O)C(C)(C)[C@H]1C2` was tested, and the growth was 11.7% (inactive). In the case of `COc1cccc([C@H]2c3[nH]c4ccccc4c3C[C@H]3C(=O)N(CCCCCCC(=O)NO)CC(=O)N23)c1`, the growth was 57.4% (inactive). For `CC(O)c1cnc(/C=C2\SC(=S)N(Cc3ccccc3)C2=O)s1` (centres undefined), the growth was 39.7% (inactive). For `Cc1cc(Cl)ccc1NC(=O)c1cc2ccccc2cc1O`, the growth was 11.2% (inactive). `CCn1cc(C(=O)N/N=C/c2cccs2)c(=O)c2cc(F)c(N3CCNC(C)C3)c(F)c21` (centres undefined) was tested, and the growth was -16.8% (active). For `CC1=C(CCC(C)N(C)Cc2ccc(OCCCN3CCCC3)cc2)C(C)(C)CCC1` (centres undefined), the growth was 21.3% (inactive). In the case of `COP(=O)(OC)C(C)(C)CC(=O)CC(C#N)(C#N)C(C#N)C#N`, the growth was 104% (inactive).
